Many of the other results were omitted from the sample, so hits are more common in it than they were.
TSG101-PTAP inh – blocks PTAP/TSG101 interaction to inhibit HIV-1 budding; AID 493005; Fluorescence polarization, FITC-PTAP peptide / Tsg101 binding; Potency, µM (doses to about 115 µM), usual class: inhibitors; 340,000 tested, under 10 active; active = well fitted inhibition curve with a large enough effect in the main read-out, with a control signal flat, not every such curve was filed as active; inconclusive = small, poorly fitted or top-dose-only effect, or effect the other way, or a change in a side signal; inactive = no such curve, though single readings can be large or run the other way
Target sequence (Q99816 whole entry, looked up): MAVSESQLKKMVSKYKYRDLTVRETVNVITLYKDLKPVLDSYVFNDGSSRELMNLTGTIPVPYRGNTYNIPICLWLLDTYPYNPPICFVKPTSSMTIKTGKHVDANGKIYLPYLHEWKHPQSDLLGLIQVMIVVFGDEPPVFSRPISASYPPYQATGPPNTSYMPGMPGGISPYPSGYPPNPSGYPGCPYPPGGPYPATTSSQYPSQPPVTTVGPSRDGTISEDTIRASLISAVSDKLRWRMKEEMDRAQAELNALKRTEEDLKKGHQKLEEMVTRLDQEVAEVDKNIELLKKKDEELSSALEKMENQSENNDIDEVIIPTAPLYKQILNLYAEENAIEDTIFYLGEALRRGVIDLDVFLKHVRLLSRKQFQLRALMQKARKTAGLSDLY
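FP read-out: FITC-PTAP peptide, 50 nM final, binding Tsg101 binding domain, 10 uM final; 20 min, r.t.; 10 mM HEPES pH 7.5, 0.15 M NaCl, 0.01% Tween 20, 3 mM EDTA, 0.1 mM TCEP.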
Anesthetic bind – candidate novel general anesthetic via apoferritin binding | apoferritin/1-aminoanthracene competitive binding, fluorescence | Potency, µM (highest dose often 77.5 µM), hits mostly inhibitors | hit rate 0.074% among 350,000 | AID 485281; note: nearly all actives have a fitted effect of over 20% in size
Target sequence (P02791 2-175 limits assumed): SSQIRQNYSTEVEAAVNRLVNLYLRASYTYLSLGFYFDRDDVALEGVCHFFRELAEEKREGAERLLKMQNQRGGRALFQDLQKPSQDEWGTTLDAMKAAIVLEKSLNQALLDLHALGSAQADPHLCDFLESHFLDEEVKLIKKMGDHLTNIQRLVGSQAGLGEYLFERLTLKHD
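Probe: 1-aminoanthracene (50% saturated, PBS). Protein: horse-spleen apoferritin, 10 uM. Incubation: 10 min, room temperature. Detection: 380 nm excitation, 535 nm emission. Analysis: normalized response, four-parameter Hill.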
Epigenetic reg – derepresses silenced GFP reporter in murine cells. Potency, µM (top dose mostly 53.9 µM), most hits filed as activators. murine LDR cells, GFP reporter derepression, 30 h. hit rate 0.2% among 280,000; note: nearly all actives have a fitted effect of over 60% in size
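Reporter derepression read as number of fluorescent GFP-positive objects, 20-120 um in size, counted by laser-scanning cytometer. Mouse LDR line with an epigenetically silenced CMV-GFP locus; compound incubation 30 h, 37 C.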
PINK1 expr mod – PINK1 expression modulation; PINK1 immunofluorescence, high-content cytometry, 24 h; Potency, µM (titrated, usually from 76.6 µM), usual class: activators; hit rate 0.2% among 410,000; AID 624263; active = well fitted activation curve with a large enough effect; inconclusive = small, poorly fitted or top-dose-only effect; cell line not stated here; note: nearly all actives have a fitted effect of over 65% in size
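Compound titrations (5 concentrations, 24 h) on a stable cell line; DMSO and CCCP controls. Endpoint: fixed-cell PINK1 immunofluorescence with mitochondrial, cell and nuclear markers, scanned by microplate cytometer.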
HTT cytoprotect – Huntington cell model cytoprotection by ATP luminescence. AID 1471. hit rate 0.14% among 230,000. Potency, µM (top dose mostly 56.4 µM), most hits filed as activators. PC12 HTT-Q103 induced, cytoprotection, ATP luminescence, 40 h; note: nearly all actives have a fitted effect of over 45% in size
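Quantitative HTS on tebufenozide-induced (100 nM) PC12 cells expressing HTTQ103 exon 1–GFP; compounds tested as a concentration series; survival measured via cellular ATP.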
HttQ103 aggreg – inhibitors of mutant huntingtin aggregate formation in PC12 cells | Potency, µM (titrated, usually from 46.1 µM), actives largely listed as inhibitors | AID 1688 | hit rate 1.1% among 220,000 | PC12 HttQ103-GFP aggregates, Acumen cytometry, 40 h; note: nearly all actives have a fitted effect of over 60% in size
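Aggregates are detected as GFP objects 1–25 µm with signal 6 STDEV over background in lysates of induced PC12 cells. These carry Huntingtin exon 1 with 103 glutamines fused to GFP under an ecdysone promoter; compounds titrated.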
Numbers stand for hits; . = inactive; ? = inconclusive; / = no result shown; [ ] = another dose, or the depositor's remark. Unless noted, calls come from the whole dose curve; as a rule, active = well fitted curve in the direction sought with a large enough effect; inconclusive = small, poorly fitted or top-dose-only effect, or another doubt; inactive = no such curve, though single readings can be large; an effect the other way counts as inactive or inconclusive.

SMILES	TSG101-PTAP inh	Anesthetic bind	Epigenetic reg	PINK1 expr mod	HTT cytoprotect	HttQ103 aggreg
CCOC(=O)c1ccc(NC(=O)c2c(O)[nH]c(=O)[nH]c2=O)cc1	.	.	.	.	.	3.5µM
C=C(C)[C@H]1[C@H]2OC(=O)[C@@H]1[C@]1(O)C[C@H]3O[C@]34C(=O)O[C@H]2[C@]14C	/	/	/	/	.	/
CC(=O)OC1=CC2=CC[C@H]3[C@H]4CCC(=O)[C@@]4(C)CC(=O)[C@]3(S)[C@]2(C)CC1	/	/	/	/	.[10 µM]	/
Cc1cc(OC(=O)c2ccco2)c2c3c(c(=O)oc2c1)CCCC3	.	?	.	.	.	13µM
COc1cc(CN2CCN(c3cc(C)ccc3C)CC2)ccc1O	.	.	.	.	.[0.074 µM]	10µM
C[C@H]1CC[C@@H]2[C@@H](C)C(=O)O[C@H]3O[C@@]4(C)CC[C@@H]1[C@]32OO4	/	/	/	/	.	/
CC1CCC/C=C/C2CC(O)CC2C(O)/C=C/C(=O)O1 (configuration not stated)	.	.	.	.	.	1µM
c1ccc(-c2ccccc2)cc1	/	/	/	/	.	/
COC(=O)[C@@H]1[C@@H](O)[C@@]2(O)c3c(OC)cc(OC)cc3O[C@@]2(c2ccc(OC)cc2)[C@H]1c1ccccc1	/	.[15.3 µM]	3.5µM	/	.[10 µM]	/
C[n+]1c(-c2ccccc2)cc(CCCCc2cc(-c3ccccc3)[n+](C)c(-c3ccccc3)c2)cc1-c1ccccc1	.	.	.	32µM	.[10 µM]	22µM
CCN1CCN(Cc2cc(Br)ccc2O)CC1	.	.	.	.	.	.
C[C@H]1CCCC=CC2C[C@H](O)C[C@@H]2[C@H](O)/C=C\C(=O)O1 (some centres not stated)	/	/	.	/	.	/
CCN(CC)c1ccc(/C=N/c2sc3c(c2C#N)C2CCN3CC2)c(O)c1	?	.	2.8µM	.	.[10 µM]	.
c1ccc(CNc2c3c(nc4ccccc24)CCC3)cc1	.	?	.	?	.[10 µM]	4.5µM
CCC(C(=O)O)C1CCC(C)C(C(C)C(O)C(C)C(=O)C(CC)C2OC3(C=CC(O)[C@@]4(CC[C@](C)(C5CC[C@@](O)(CC)C(C)O5)O4)O3)C(C)CC2C)O1 (some centres not stated)	/	.	.	/	.	1.4µM
COc1ccc(-[n+]2c(-c3ccccc3)cc(-c3ccc(C)cc3)cc2-c2ccccc2)cc1	.	?	/	?	/	/
CCN1C[C@@]2(COC(=O)c3ccccc3N3C(=O)C[C@H](C)C3=O)CC[C@H](OC)[C@@]34[C@@H]5CC6[C@@H](OC)C[C@@](O)([C@H]5[C@H]6OC)C(O)([C@@H]13)[C@@H](OC)[C@H]24	/	/	/	/	.	/
Brc1ccc(-[n+]2c(-c3ccccc3)cc(-c3ccccc3)cc2-c2ccccc2)cc1	.	/	/	25µM	/	/
CC1(C)C[C@H]2C=C(C=O)[C@]3(C=O)C[C@]3(C)[C@H]2C1	.	.	.	.	/	8.9µM
CC1(C)C(=O)C=C[C@@]2(C)C1CC(O)[C@]1(C)C2CC[C@@]2(C)C(c3ccoc3)OC(=O)C3O[C@]312 (some centres not stated)	/	.	.	/	0.79µM	/
C[C@@H]1CCC/C=C\[C@H]2C[C@H](O)C[C@@H]2[C@H](O)/C=C\C(=O)O1	/	/	/	/	.	/
C1C[C@@H]2CN(CCCN3CCOCC3)[C@@H](C1)O2	/	/	/	/	.[10 µM]	/
C[C@H]1CCC/C=C/C2C[C@H](O)CC2[C@H](O)/C=C/C(=O)O1 (some centres not stated)	.	.	.	.	/	2.8µM
[O-]c1ccccc1-[n+]1c(-c2ccccc2)cc(-c2ccccc2)cc1-c1ccccc1	.	/	/	16µM	/	/
O=C(O)c1ccc(-[n+]2c(-c3ccccc3)cc(-c3ccccc3)cc2-c2ccccc2)cc1	.	/	/	.	/	/
SMILES	TSG101-PTAP inh	Anesthetic bind	Epigenetic reg	PINK1 expr mod	HTT cytoprotect	HttQ103 aggreg
O=C1NC(=O)N(c2ccc3c(c2)OCO3)C(=O)/C1=C/c1cccs1	.	.	22µM	.	.	?
CC(C)OCCCNC(=O)c1c(N)n(Cc2cccs2)c2nc3ccccc3nc12	?	.	.	.	.	28µM
C=CCN1CC[C@]23c4c5ccc(O)c4O[C@@H]2/C(=N/NC(=O)c2ccccc2)CC[C@@]3(O)[C@H]1C5	/	/	/	/	.[1.9 µM]	/
Nc1c(C(=O)NCc2ccco2)c2nc3ccccc3nc2n1CCN1CCCCC1	.	.	.	.	.	3.2µM
Cc1cc(OC(=O)c2cccs2)c2c3c(c(=O)oc2c1)CCCC3	.	.	.	.	.[10 µM]	25µM
CCc1ccc(CN2CCN(Cc3cc(Br)ccc3O)CC2)cc1	.	.	.	40µM	.	.
O=C(COc1ccc2ccccc2c1)N1CCN(Cc2c[nH]c3ccccc23)CC1	.	.	.	.	.[10 µM]	10µM
C[C@@H]1O[C@H]1P(=O)(O)O	/	/	/	/	.[1.9 µM]	/
Cc1ccccc1-[n+]1c(-c2ccccc2)cc(-c2ccccc2)cc1-c1ccccc1	.	/	/	10µM	/	/
CCCCCCOc1ccc(C(=O)n2cnc(N)n2)cc1	.	?	.	.	13µM	/
[Hg+][c]1ccccc1	/	/	/	.	.	3.2µM
O=c1cccc2n1C[C@@H]1C[C@H]2CN2CCCC[C@H]12	/	/	/	/	.	/
Nc1c(C(=O)NCC2CCCO2)c2nc3ccccc3nc2n1Cc1ccco1 (configuration not stated)	.	.	25µM	.	.[10 µM]	.[9.22 µM]
COC(=O)C1C(c2ccccc2)C2C(=O)c3c(OC)cc(OC)cc3O[C@@]12c1ccc(OC)cc1 (some centres not stated)	/	.[15.3 µM]	.[10.1 µM]	/	.[10 µM]	/
CCCCCCOc1ccc(CN2CCN(CCO)CC2)cc1	.	?	.	.	.	.
CN1C[C@H](C(=O)N[C@@]2(C)O[C@@]3(O)[C@H]4CCCN4C(=O)[C@@H](Cc4ccccc4)N3C2=O)C=C2c3cccc4[nH]cc(c34)C[C@@H]21	/	/	/	/	.[10 µM]	/
COc1ccc(-c2cc(-c3ccccc3)[n+](C)c(-c3ccccc3)c2)cc1	.	.	.	?	.[10 µM]	7.1µM
Cc1cc(OCC(=O)O)c2c3c(c(=O)oc2c1)CCCC3	.	.	.	.	.	.
N=C(N)SCc1ccc(Cl)c2ccccc12 (tested in a mixture with another compound)	/	/	/	/	.[10 µM]	/
c1ccc2c(c1)OCC(C1=NCCN1)O2 (configuration not stated)	.	.	.	.	16µM	.
FC(F)(F)c1nc2ccc(SSc3ccc4nc(C(F)(F)F)[nH]c4c3)cc2[nH]1	/	/	/	/	.[10 µM]	/
Oc1ccccc1-[n+]1c(-c2ccccc2)cc(-c2ccccc2)cc1-c1ccccc1	.	/	/	/	/	/
CCCCCCCSc1cc(OC)c(CCN(C)C)cc1OC	.	?	.	.	.	10µM
C[n+]1c2cc(N)ccc2cc2ccc(N)cc21	?	.	0.79µM	.	.	10µM

High-throughput results as filed in PubChem BioAssay.
